Assay results: PubChem BioAssay (NCATS)
Results filed as inconclusive are left out. A call without a number means that no potency is given here. Calls of active or inactive are those of the source. Calls come from the whole dose curve; as a rule, active = well fitted cell-killing curve with a large enough effect; inconclusive = small, poorly fitted or top-dose-only effect; inactive = flat fitted curve, though single readings scatter.

Assay: qHTS of pediatric cancer cell lines to identify multiple opportunities for drug repurposing: Primary screen for TC32 cells (AID 1347089); note: nearly all actives have a fitted effect of over 60% in size
Details: TC32 Ewing sarcoma viability, CellTiter-Glo luminescence, 48 h; series mostly up to 45.8 µM
Text: Drug repurposing or repositioning has been offered as a strategy for drug development in oncology programs. This approach has special potential for childhood cancers and other rare or orphan diseases, where the expected return on new drug development has been a disincentive to pharmaceuticals.
In this project we exploit the poly-pharmacology of drugs to discover new indications via phenotypic screening of a panel of 19 well-characterized cell lines derived from solid tumors seen in children and adolescents. The goal is to identify approved drugs with previously unrecognized anticancer properties that has the potential to reveal new mechanisms and biological processes involved in carcinogenesis or drug resistance. We employed a titration-based paradigm (quantitative high-throughput screening or qHTS), where all compounds were tested at multiple concentrations for their effect on cell viability. Concentration-response curves (CRCs) were derived directly from the primary screen, and both potency and efficacy values were used to identify compounds with robust bioactivity profiles. We screened the NIH Chemical Genomics Center (NCGC) Pharmaceutical Collection (NPC) and Mechanism Interrogation Plate (MIPE) small molecule collections of approved and investigational compounds against these cell lines; and measured metabolically active cells after 48 hours of compound treatment as a proxy for cell viability.
Assay Submitter: Nathalia J. Martinez, National Center for Advancing Translational Sciences, National Institutes of Health, Rockville, MD, USA; email: natalia.martinez@nih.gov
[1] Shen, M et al. Quantitative high-throughput phenotypic screening of pediatric cancer cell lines identifies multiple opportunities for drug repurposing. Oncotarget 2017 Dec 19;9(4):4758-4772. PMID 29435139.
The cells were obtained from University of North Carolina (UNC), Pediatric Preclinical Testing Program (PPT), and Coriell Institute (CI).
qHTS cell viability assay:
Cells were assayed in growth media at a density of 500-1,000 cells/well. Five microliters of cells were dispensed into 1,536-well, white, solid-bottom, TC-treated plates (Greiner Bio One) using a multidrop dispenser and incubated at 37 degrees C, 5% CO2, under a humidified atmosphere for 5 hours. Twenty-three nanoliters of compounds and controls (neutral control DMSO or positive control bortezomib at final concentration of 2.3 uM) were subsequently transferred by Kalypsys pintool. For primary screens, the MIPE collection was tested at 11-point dilutions (final concentrations range from 0.78 nM to 46 µM) and the NPC collection at 8-point dilutions (final concentrations range from 0.59 nM to 46 µM). Compounds tested in follow-up screens were assayed at 11-point dilutions. Cells were incubated for 48 hours, followed by addition of 3 uL of CellTiter-Glo (Promega). After a 15min incubation at room temperature, samples were analyzed for luminescence intensity using a ViewLux High-throughput CCD imager equipped with clear filters.
Potency is the fitted concentration of half-maximal effect.

Row | SMILES | Potency
1 | CCc1cc2c(s1)-n1c(C)nnc1CN=C2c1ccccc1Cl | inactive
2 | C[C@]12Cc3cn[nH]c3C[C@@H]1CC[C@@H]1[C@@H]2CC[C@@]2(C)[C@H]1CC[C@]2(C)O | inactive
3 | NC(=O)CS(=O)C(c1ccccc1)c1ccccc1 (stereo not given) | inactive
4 | C[C@@H]1CC2=CC(=O)CC[C@@H]2[C@H]2CC[C@@]3(C)[C@@H](CC[C@]3(C)O)[C@@H]21 | inactive
5 | CN(C)CCc1c[nH]c2cccc(OP(=O)(O)O)c12 | inactive
6 | CN1CC[C@]23c4c5ccc(O)c4O[C@H]2[C@@H](O)CC[C@H]3[C@H]1C5 | inactive
7 | C[C@]12CCC(=O)C=C1CC[C@@H]1[C@@H]2CC[C@]2(C)C(=O)CC[C@@H]12 | inactive
8 | COP(=S)(OC)Oc1ccc(S(=O)(=O)N(C)C)cc1 | inactive
9 | CC(C(=O)c1ccccc1)N(C)C (stereo not given) | inactive
10 | Oc1ccc(Cl)cc1 | inactive
11 | COc1cc(CC(C)N)cc(OC)c1OC (stereo not given) | inactive
12 | ClCCN1CCCC1 | inactive
13 | CCN[C@@H](C)Cc1ccccc1 | inactive
14 | COC1CC(=C(c2cccs2)c2cccs2)C[N+](C)(C)C1 (stereo not given) | inactive
15 | O=c1oc2ccccc2c(O)c1Cc1c(O)c2ccccc2oc1=O | inactive
16 | CCCN(CCC)C(=O)Cc1c(-c2ccc(Cl)cc2)nc2ccc(Cl)cn12 | inactive
17 | C=CCC1([C@H](C)CCC)C(=O)NC(=O)NC1=O | inactive
18 | NNc1ccccc1 | inactive
19 | O=C1CN=C(c2ccccc2)c2cc([N+](=O)[O-])ccc2N1 | inactive
20 | CCOC(=O)CC(SP(=S)(OC)OC)C(=O)OCC (stereo not given) | inactive

Row | SMILES | Potency
21 | COc1cccc2c1C(=O)c1c(O)c3c(c(O)c1C2=O)C[C@@](O)(C(=O)CO)CC3OC1CC(N2CCOC(OC)C2)C(O)C(C)O1 (stereo not given in full) | 26.4 nM (active)
22 | O=C(O)c1ccc(=O)[nH]c1 | inactive
23 | O=C(O)CCCc1ccc(N(CCCl)CCCl)cc1 | inactive
24 | c1ccc2c(c1)sc1ccccc12 | inactive
25 | CC(C)(C)NCC(O)c1cc(Cl)c(N)c(C(F)(F)F)c1 (stereo not given) | inactive
26 | CCOP(=S)(OCC)Oc1ccc2c(C)c(Cl)c(=O)oc2c1 | inactive
27 | CNCC(=O)c1ccc(O)c(O)c1 | inactive
28 | COC(=O)[C@@H](N)CCCN/C(N)=N/[N+](=O)[O-] | inactive
29 | CCN[C@@H](C)Cc1cccc(C(F)(F)F)c1 | inactive
30 | CC1(C)C(C=C(Cl)Cl)C1C(=O)OC(C#N)c1cccc(Oc2ccccc2)c1 (stereo not given) | inactive
31 | CCCCC/C=C\C/C=C\C/C=C\C/C=C\CCCC(=O)NCC(=O)O | inactive
32 | C[C@H](N)C(=O)c1ccccc1 | inactive
33 | COc1cccc(C(=O)CCN[C@@H](C)[C@H](O)c2ccccc2)c1 | inactive
34 | CCN(CC)CCc1c[nH]c2ccccc12 | inactive
35 | CC(C)c1c(CN(C)C(C)Cc2ccccc2)n(C)n(-c2ccccc2)c1=O (stereo not given) | inactive
36 | CC(C)c1cccc(C(C)C)c1O | inactive
37 | CC(C)N(CCC(C(N)=O)(c1ccccc1)c1ccccn1)C(C)C (stereo not given) | inactive
38 | CC(=O)OCC1=C(C(=O)O)N2C(=O)[C@@H](N)[C@H]2SC1 | inactive
39 | O=c1c(C2CC(c3ccc(-c4ccc(Br)cc4)cc3)Cc3ccccc32)c(O)sc2ccccc12 (stereo not given) | inactive
40 | Clc1ccccc1N1CCNCC1 | inactive
